Experimental findings from PubChem BioAssay AID651610 (Broad Institute, 2012) are described below.

The campaign covered roughly 360,000 compounds. About 3,900 (1.1%) were called active. This is one part of a sample in which actives are shown more often than they occur.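 Rule for the calls: active = mean replicate inhibition score of at least 50 and every replicate individually at or above 50; inconclusive = only one of the two criteria met; inactive = mean below 50 and not all replicates reaching 50.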

A short description of this experiment: blockers of JRFL envelope-mediated fusion – HeLa-JRFL effector, CEM21 target cells, luciferase, primary screen (AID 651610).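 Note: 0% = plate neutral controls and 100% = maraviroc near 300 nM.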 Conditions: HeLa-JRFL Env/CEM21 cell fusion, active compounds read high; at 16.7 µM unless noted.
Take `C[C@@H]1CN([C@@H](C)CO)C(=O)Cc2cc(NC(=O)C3CCCCC3)ccc2O[C@@H]1CN(C)Cc1ccncc1`: the inhibition was 6.59% (inactive). As for `COc1ccc(NC(=O)N(C)C[C@@H]2Oc3ccc(NC(=O)Cc4cn(C)c5ccccc45)cc3CC(=O)N([C@@H](C)CO)C[C@H]2C)cc1`, the figure is -18.3% (inactive). As for `COCC(=O)N1C[C@H](C)[C@@H](OC)CN(C)C(=O)c2cc(NC(=O)c3ccc(OC)cc3)ccc2OC[C@H]1C`, the figure is -0.959% (inactive). Take `CCCCNC(=O)N(O)C1N(/N=C/c2ccc(N(C)C)cc2)C(=S)SC1(C)C` (stereo not given): the inhibition is 10.2% [at 12.3 µM] (inactive).

With `COc1ccc(NC(=O)N(C)C[C@@H]2Oc3ccc(NS(=O)(=O)c4ccc(C)cc4)cc3CC(=O)N([C@@H](C)CO)C[C@H]2C)cc1`, the inhibition was 4.71% (inactive). The same measure for `CCCCCCCCN1C(=O)[C@@H](CC(=O)NCc2ccc(C)o2)C[C@@]2(C(=O)OC)C1=C[C@H](C(C)(C)C)O[C@@H]2C`: 38% [at 12.3 µM] (inactive); for `CCc1ccc(CN(C)Cc2nc(Cc3ccccc3)no2)nc1`: 9.8% [at 12.3 µM] (inactive). The same measure for `CCCCCCCCN1C(=O)[C@@H](CC(=O)NCc2ccccc2)C[C@@]2(C(=O)OC)C1=C[C@H](C(C)(C)C)O[C@@H]2C`: 64.7% [at 12.3 µM] (active); for `O=C(C[C@H]1C[C@H]2c3cc(NC(=O)c4ccc5c(c4)OCO5)ccc3O[C@H]2[C@@H](CO)O1)NCc1cccc(F)c1`: -9.68% (inactive); for `C[C@H](CO)N1C[C@H](C)[C@@H](CN(C)CC2CC2)Oc2ccc(NC(=O)Nc3ccccc3)cc2CC1=O`: -2.58% (inactive).

On to `Cc1cccc(N2C(=O)N3[C@H](c4ccc(F)cc4)[C@@H]4C(=O)N(C5CCCCC5)C(=O)[C@@H]4[C@]3(Cc3ccccc3)C2=O)c1`, for which the inhibition is 55.1% [at 12.3 µM] (active). The same measure for `COc1ccc(-c2cc(-c3ccc(N)cc3)nc(N)c2C#N)cc1OC`: 22.6% [at 12.3 µM] (inactive); for `C[C@@H]1CN([C@H](C)CO)C(=O)c2ccccc2-c2ccccc2CO[C@H]1CN(C)C(=O)CCC(F)(F)F`: -2.05% (inactive). Take `CCc1ccc(-c2nc(SCC(=O)NC3CCCC3)n[nH]2)cc1`: the inhibition is 56.7% [at 12.3 µM] (active). As for `CCOC(=O)C1Cn2c(nc3c(c2=O)C(C)(CC)Cc2ccccc2-3)S1` (stereo not given), the figure is -68.6% [at 12.3 µM] (inactive); as for `COc1ccccc1S(=O)(=O)N[C@@H]1CC[C@H](CC(=O)N2CCN(C)CC2)O[C@@H]1CO`, -0.692% (inactive). The same measure for `C[C@H](CO)N1C[C@H](C)[C@H](CN(C)Cc2ccc(C(F)(F)F)cc2)OCCCC[C@H](C)Oc2ccc(NS(=O)(=O)c3ccc(Cl)cc3)cc2C1=O`: 18.4% (inactive); for `COc1ccc(NC(=O)N(C)C[C@@H]2Oc3ccc(NC(=O)CCN4CCOCC4)cc3C(=O)N([C@@H](C)CO)C[C@H]2C)cc1`: -19.9% (inactive). The same measure for `N#Cc1ccc(C(c2nnnn2CCc2ccccc2)N2CCCCCC2)cc1` (stereo not given): 90.5% [at 12.3 µM] (active). For `C[C@H]1CN([C@@H](C)CO)C(=O)CCCn2nncc2CO[C@H]1CN(C)Cc1ccccc1`, the inhibition was -11.7% (inactive). Regarding `COCc1cn(CC[C@@H]2CC[C@@H](NC(=O)Cc3cccnc3)[C@@H](CO)O2)nn1`, the inhibition is 7.99% (inactive). As for `COc1ccc(-c2nn(C)c(=O)c3ccccc23)cc1CNC(=O)C1CCCCC1`, the figure is 23.3% [at 12.3 µM] (inactive). Regarding `Cc1ccc(C(=O)N/C(=C\c2cccs2)C(=O)NCCc2ccccn2)cc1C`, the inhibition was -3.78% [at 12.3 µM] (inactive). Regarding `Cc1noc(C)c1S(=O)(=O)Nc1cc(C(F)(F)F)ccc1N1CCOCC1`, the inhibition is 22.4% [at 12.3 µM] (inactive).

As to `CCC(=O)N1C[C@H](C)[C@@H](OC)CN(C)C(=O)c2cc(NC(=O)c3cnccn3)ccc2OC[C@@H]1C`, the inhibition was -0.896% (inactive). For `COc1ccc(NCCc2ccccn2)cc1`, the inhibition was -6.27% [at 12.3 µM] (inactive).

`COCCCNC(=O)C[C@H]1C[C@@]2(C(=O)OC)C(=C[C@H](C(C)(C)C)O[C@@H]2C)N(Cc2ccc3c(c2)OCO3)C1=O`: the inhibition was -14% [at 12.3 µM] (inactive). The same measure for `C[C@@H]1CN([C@H](C)CO)C(=O)c2cccc(NC(=O)Nc3cccc4ccccc34)c2O[C@@H]1CN(C)C(=O)Nc1cccc2ccccc12`: -85% (inactive). In the case of `O=C(C[C@H]1C=C[C@@H](NS(=O)(=O)c2ccc(F)cc2)[C@@H](CO)O1)NC1CCC1`, the inhibition is 11.3% (inactive). The same measure for `CC1CCCN(c2cccc3c2S(=O)(=O)N(Cc2ccc(F)cc2)[C@@H](C)[C@H](c2ccccc2)O3)C1` (stereo not given in full): -2.41% [at 12.3 µM] (inactive); for `COc1ccc(Cl)cc1NC(=O)CN(C)C(=O)CNC(=O)C12CC3CC(CC(C3)C1)C2`: -38.6% [at 12.3 µM] (inactive). The same measure for `C=CCOc1ccc(/C=C2\SC(=S)N(CCC(=O)O)C2=O)cc1`: 60.7% [at 12.3 µM] (active); for `COc1ccc(NS(=O)(=O)c2ccc(NC(C)=O)cc2)cc1OC`: 62.4% [at 12.3 µM] (active); for `O=C(NCC(F)(F)F)[C@H]1[C@H](CO)[C@H]2Cn3c(ccc(-c4ccncc4)c3=O)[C@H]2N1Cc1ccncc1`: -9.96% (inactive). As for `O=C(C[C@H]1CC[C@H](NS(=O)(=O)c2ccccc2)[C@H](CO)O1)NCc1ccncn1`, the figure is 2.23% (inactive); as for `C[C@@H]1CN([C@@H](C)CO)C(=O)Cc2cc(NC(=O)Nc3ccc4c(c3)OCO4)ccc2O[C@@H]1CN(C)C(=O)Nc1ccc2c(c1)OCO2`, -15.9% (inactive); as for `C[C@@H]1CN([C@@H](C)CO)C(=O)c2cc(-c3cncnc3)cnc2O[C@H]1CN(C)C(=O)c1cccc(F)c1`, -6.88% (inactive). With `Cc1ccc(S(=O)(=O)N[C@@H]2CC[C@@H](CC(=O)O)O[C@@H]2CO)cc1`, the inhibition is 7.43% (inactive). As for `NS(=O)(=O)c1ccc2nc(NC(=O)C3=COCCO3)sc2c1`, the figure is -13.9% [at 12.3 µM] (inactive). Take `COc1ccc(-c2cn[nH]c2-c2ccc(OC)cc2)cc1`: the inhibition was 60.2% [at 12.3 µM] (active). With `C[C@H](CO)N1C[C@H](C)[C@H](CN(C)Cc2ccncc2)Oc2ncc(C#Cc3cccc(F)c3)cc2C1=O`, the inhibition was 7.42% (inactive). The same measure for `CCCNC(=O)N1C[C@@H](O)COC[C@@H]2O[C@H](CC(=O)N3CCN(C)CC3)CC[C@H]21`: -4.93% (inactive); for `C[C@@H]1CCCCO[C@H](CN(C)C(=O)CCCN(C)C)[C@H](C)CN([C@H](C)CO)C(=O)c2cc(NC(=O)CCC(F)(F)F)ccc2O1`: 6% (inactive); for `C[C@@H]1CN([C@@H](C)CO)C(=O)c2cccc(NC(=O)C3CCOCC3)c2O[C@H]1CN(C)C(=O)NC1CCCCC1`: 10.1% (inactive). The same measure for `S=C(NCc1ccc(Cl)cc1)NC12CC3CC(CC(C3)C1)C2`: 103% [at 12.3 µM] (active); for `CSc1ccc(Oc2cccc3c2S(=O)(=O)N([C@H](C)c2ccccc2)C[C@@H](COCc2ccccc2)O3)cc1C`: 10.8% [at 12.3 µM] (inactive); for `C[C@@]12C(=O)N(c3cccc(Br)c3)C(=O)N1[C@H](c1ccc(Cl)cc1)[C@@H]1C(=O)N(C3CCCCC3)C(=O)[C@@H]12`: -9.25% [at 12.3 µM] (inactive). The same measure for `C[C@H]1CN([C@@H](C)CO)C(=O)Cc2cc(NC(=O)Nc3ccc(F)cc3)ccc2O[C@H]1CN(C)S(=O)(=O)c1ccccc1`: 54% (inactive). With `COc1ccc([C@@H]2[C@@H]3C(=O)N(C(C)(C)C)C(=O)[C@@H]3[C@]3(Cc4ccccc4)C(=O)N(c4cccc(Br)c4)C(=O)N23)cc1`, the inhibition is 33.2% [at 12.3 µM] (inactive). As for `CCOC(=O)C(C)Oc1cccc2c(=O)n(CC(=O)NCCc3ccc(OC)c(OC)c3)ccc12` (stereo not given), the figure is 88.4% [at 12.3 µM] (active); as for `C[C@@H]1CN([C@H](C)CO)C(=O)Cc2cc(NS(=O)(=O)c3cccs3)ccc2O[C@@H]1CN(C)C(=O)Nc1ccc(F)cc1`, -7.97% (inactive); as for `C[C@@H]1CN([C@H](C)CO)C(=O)c2cc(NC(=O)Nc3cccc4ccccc34)ccc2O[C@@H](C)CCCCO[C@H]1CN(C)S(=O)(=O)c1cccs1`, 15.1% (inactive). With `CCCCCc1c(-c2ccc(OC)c(OC)c2)ncn1CCc1ccccc1OC`, the inhibition is 49.2% [at 12.3 µM] (inactive).

In the case of `CCCCCc1c(Cc2ccccc2)ncn1CCc1ccccc1OC`, the inhibition was 109% [at 12.3 µM] (active). The same measure for `CCCCCc1c(-c2cccc(Br)c2)ncn1CCc1ccccc1OC`: 11.9% [at 12.3 µM] (inactive). The same measure for `O=C(C[C@H]1C[C@H]2c3cc(NC(=O)CC4CC4)ccc3O[C@H]2[C@H](CO)O1)NCc1ccccc1`: 8.72% (inactive); for `CC(=O)C1=C(C)N(Cc2ccc(Cl)cc2)C(=S)NC1c1ccc(F)cc1` (stereo not given): 62.3% [at 12.3 µM] (active). As for `CC(=O)C1=C(C)N(Cc2ccccc2)C(=S)NC1c1cccc(Br)c1` (stereo not given), the figure is 0.027% [at 12.3 µM] (inactive); as for `COC(=O)C1=C(C)N(Cc2ccc(F)cc2)C(=S)NC1c1cccc(Cl)c1` (stereo not given), 34.2% [at 12.3 µM] (inactive); as for `C[C@@H]1CCCCO[C@@H](CN(C)S(=O)(=O)c2cccs2)[C@@H](C)CN([C@H](C)CO)C(=O)c2cc(NC(=O)Nc3ccc4c(c3)OCO4)ccc2O1`, 4.87% (inactive). On to `COCC(=O)Nc1ccc2c(c1)C(=O)N(C)C[C@H](OC)[C@@H](C)CN(C(=O)Cc1cccnc1)[C@@H](C)CO2`, for which the inhibition is 0.828% (inactive). As for `CCc1ccc(N(CC)c2ncnc3nc[nH]c23)cc1`, the inhibition is 55.5% [at 12.3 µM] (active).

In the case of `S=c1c2[nH]cnc2ncn1CCSc1ncnc2nc[nH]c12`, the inhibition is -6.63% [at 12.3 µM] (inactive). Turning to `CCC(=O)N1[C@H](C(=O)NCc2ccc(F)cc2)[C@@H](CO)[C@@H]2Cn3c(ccc(C4=CCCCC4)c3=O)[C@@H]21`, the inhibition was 22.3% (inactive). In the case of `C[C@@H]1CCCCO[C@@H](CN(C)Cc2ccncc2)[C@@H](C)CN([C@@H](C)CO)C(=O)c2cc(N(C)C)ccc2O1`, the inhibition was 12.4% (inactive).
